RAD52 anneal inh: blocks human RAD52 DNA annealing | P43351 | recombinant RAD52 DNA annealing, FRET fluorescence | inhibition, % at 18.7 µM | actives 0.46% (n = 360,000);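 active = every replicate showing at least 50% inhibition; inconclusive = mean inhibition at least 50% but not in every replicate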
Glyco luc inh: N-linked glycosylation inhibition; reporter increase, % at 12.5 µM; D54 ERlucT glycosylation luciferase reporter, 24 h; percent of 100 nM tunicamycin response; actives 0.23% (n = 360,000);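 active = mean luciferase reporter signal, scaled so untreated is 0 and the glycosylation-blocking control 100, at or above a set limit in every replicate; inconclusive = mean reaches the limit but not every replicate does; inactive = mean below the limit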;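 also: luciferase carries N-glycosylation sites so blocking glycosylation raises the light; 0% = median of neutral control wells and 100% = median of 100 nM tunicamycin wells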
RAD54 inh: inhibitors of human RAD54 branch migration; Q92698; RAD54 Holliday junction branch migration, FAM/BHQ fluorescence; inhibition, % at 10.4 µM; actives 0.14% (n = 360,000); AID 602329;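 active = mean normalized replicate activity at least 40 and at least half of replicates scoring 40 or more; inconclusive = only one of the two criteria met; inactive = mean below 40 and under half of replicates reaching 40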;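 also: 0% = median of neutral control wells and 100% = median of positive control wells; inhibitors cause a drop in the FAM fluorescence signal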
CASP6 VEID inh: caspase-6 (human) enzyme inhibition; inhibition, % at 12.5 µM; purified caspase-6, Z-VEID-R110 cleavage fluorescence; AID 686996; actives 0.53% (n = 350,000);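 active = mean inhibition across replicates at least about 35%, with every replicate also reaching that limit, limit read from the data; inconclusive = only one of the two criteria met; inactive = neither criterion met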;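 also: 0% = median of neutral control wells and 100% = no fluorescence left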
Target sequence (P55212 24-179 limits assumed): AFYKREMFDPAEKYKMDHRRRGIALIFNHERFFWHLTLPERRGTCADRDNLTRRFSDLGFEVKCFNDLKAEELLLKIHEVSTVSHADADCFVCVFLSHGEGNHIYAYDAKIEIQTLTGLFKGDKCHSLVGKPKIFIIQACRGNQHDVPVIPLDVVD
Target sequence (P55212 194-293 limits assumed): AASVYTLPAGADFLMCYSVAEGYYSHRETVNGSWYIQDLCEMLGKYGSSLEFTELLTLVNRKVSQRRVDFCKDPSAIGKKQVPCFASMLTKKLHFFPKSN
AF4-AF9 inh: inhibitors of human MLL-AF4/AF9 interaction; P42568; AlphaScreen, biotin-AF4 peptide binding to FLAG-AF9; inhibition, % at 10 µM; actives 0.47% (n = 350,000); AID 651704;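 active = every replicate reaching a set inhibition limit, whatever the replicate mean, cut at about 25% in these data; inconclusive = mean inhibition reaches that limit but some replicates miss it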;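 also: 0% = plate neutral control median and 100% = total signal loss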
Starred values were filed as active, the others as inactive; i = inactive; ? = inconclusive; . = no result shown. Most compounds without a hit are left out; they make up all but 1.2% or so of the library.

SMILES	RAD52 anneal inh	Glyco luc inh	RAD54 inh	CASP6 VEID inh	AF4-AF9 inh
Cn1cccc1/C=C1\C(=O)NC(=O)N(Cc2ccccc2)C1=O	-106.1	18.7	.	28.5	3.3
CN(c1ccc(O)cc1)c1ccc([N+](=O)[O-])c2nonc12	-0.4	1.3	2.3	7.7	26.6*
N#CC1=C(N)Oc2c(c(=O)oc3ccccc23)C1c1ccc([N+](=O)[O-])o1 (stereo not drawn)	-49.2	-0.8	.	40.3*	-4.1
CCCNC(=O)N1[C@@H]2c3ccc(-c4ccccc4OC)c(=O)n3C[C@H]1[C@H](CO)[C@H]2C(=O)O	-0.7	.	6.0	-0.2	-1.7
COC(=O)[C@H]1[C@H](CO)[C@H]2Cn3c(ccc(-c4cccc(F)c4)c3=O)[C@@H]1N2C(=O)CC1CC1	-6.7	.	4.3	-3.4	1.4
c1ccc(-c2cc(-c3ccccc3)[n+](-c3ccccc3)c(-c3ccccc3)c2)cc1	4.1	15.7	15.5	2.4	0.8
Cc1ccc(N2C(=O)NC(=O)/C(=C/c3ccoc3)C2=O)cc1	i	1.4	.	84.9*	-1.4
C=C(C)[C@@]12OC3(c4ccccc4)O[C@@H]1C1[C@@H]4O[C@]4(CO)[C@@H](O)[C@]4(O)C(=O)C(C)=C[C@H]4[C@@]1(O3)[C@H](C)[C@H]2OC(=O)/C=C/C=C/c1ccccc1 (stereo partly drawn)	.	52.8*	-1.3	.	.
C=C1C(=O)OC2CCN3CC=C(COC(=O)C(C)(O)C4(CO4)C1C)C23 (stereo not drawn)	-5.4	2.8	-8.4	36.1*	-7.7
O=C1NC(=O)N(CCC2=CCCCC2)C(=O)/C1=C/c1cccs1	-67.4	6.3	-7.3	37.0*	-2.5
Cc1ccc(N2C(=O)NC(=O)/C(=C/c3cnn(-c4ccc(C)cc4)c3)C2=O)cc1	.	0.7	2.3	.	.
CCCN1CCc2cc(O)cc3c2[C@H]1Cc1ccc(O)c(O)c1-3	96.0*	-3.3	62.6*	6.3	?
CNC(=O)c1cccn(Cc2cc(C(F)(F)F)cc(C(F)(F)F)c2)c1=O	-4.8	19.4	.	-1.7	-0.2
COCCNC(=O)c1c(N)n(Cc2ccco2)c2nc3ccccc3nc12	.	7.7	-16.0	.	.
O=C1NC(=O)N(Cc2ccccc2)C(=O)/C1=C\c1ccco1	-158.1	12.9	.	63.0*	-2.7
CN1C(=O)NC(=O)/C(=C/c2ccc([N+](=O)[O-])o2)C1=O	-69.9	.	.	55.6*	-5.9
Cc1ccc(N2C(=O)NC(=O)/C(=C\c3cn(CC(=O)O)c4ccccc34)C2=O)cc1	i	-0.3	-1.1	1.2	-10.2
COc1ccc2c3c([nH]c2c1)C(C)NCC3 (stereo not drawn)	-23.6	-4.2	2.5	-6.1	30.3*
COc1ccccc1N1CCN(Cc2ccc(F)cc2)CC1	.	-0.1	-4.1	.	.
O=C(O)Cn1cc(/C=C2\C(=O)NC(=O)N(Cc3ccco3)C2=O)c2ccccc21	-125.1	2.7	.	74.5*	-4.9
C/C=C/c1ccc(C2[C@@H]3CN(Cc4cocn4)C[C@H]2N3)cc1 (stereo partly drawn)	56.3*	.	.	-1.2	28.7*
COc1cc2c(cc1O)C[C@H]1c3c(cc(O)c(OC)c3-2)CCN1C	35.9	7.7	7.1	6.3	2.4
CC1(CCO)CC(C)(CCc2ccccc2)OO1 (stereo not drawn)	13.0	.	11.2	2.5	-19.9
C=C1C/C(=C/C)C(=O)O[C@@H]2CCN3CC=C(COC(=O)[C@]1(C)O)[C@H]23	-10.4	2.0	.	1.4	-18.8
COc1ccc(C#Cc2ccc([C@@H]3[C@H]4CN(C(=O)Cc5ccccc5)CCCCN4[C@H]3CO)cc2)cc1	-41.8	.	2.7	-3.3	0.8
SMILES	RAD52 anneal inh	Glyco luc inh	RAD54 inh	CASP6 VEID inh	AF4-AF9 inh
COC(=O)[C@@H]1[C@@H](CO)[C@@H]2Cn3c(ccc(-c4ccccc4F)c3=O)[C@H]1N2CC1CCCC1	-8.2	.	5.5	-0.3	1.4
CCCC#Cc1ccc([C@@H]2[C@@H](CO)N3CCCCN(C(=O)Cc4ccccn4)C[C@@H]23)cc1	-40.4	.	6.9	-6.1	2.5
C=CC1CN2CCC1C[C@@H]2CO (stereo partly drawn)	6.0	.	.	-0.4	-2.4
COCCCn1c(N)c(C(=O)NCc2ccco2)c2nc3ccccc3nc21	-37.7	.	.	98.5*	-3.3
Cc1c2ccncc2c(C)c2c1[nH]c1ccccc12	.	7.3	50.6*	.	5.4
COc1cc2c(cc1O)[C@@H]1Cc3ccc(OC)c(O)c3CN1CC2	16.6	10.7	7.5	4.5	9.4
COc1ccccc1N1CCN(CCc2c[nH]c3cc4c(cc23)OCO4)CC1	0.8	0.3	.	-1.9	30.2*
O=C1CNC[C@@H]2[C@H](c3ccc(Br)cc3)[C@H](CO)N12	1.6	.	.	0.2	-5.6
COC(=O)[C@H]1[C@H](CO)[C@H]2Cn3c(ccc(-c4cccc(OC)c4)c3=O)[C@@H]1N2CC1CC1	-9.2	.	-6.1	-0.9	-0.1
COC(=O)[C@@H]1[C@@H](CO)[C@@H]2Cn3c(ccc(-c4ccccc4F)c3=O)[C@H]1N2C(C)=O	0.4	.	5.5	1.2	0.7
O=C1NC(=O)N(Cc2ccco2)C(=O)/C1=C/c1cccn1CCOc1ccccc1Cl	-159.6	5.5	.	58.5*	0.5
CN(C)c1ccc(-[n+]2c(-c3ccccc3)cc(-c3ccccc3)cc2-c2ccccc2)cc1	27.1	12.2	.	4.3	31.0*
CNC(=O)c1cccn(Cc2ccc(C(F)(F)F)cc2)c1=O	-3.6	34.4*	.	0.0	-1.8
CN(C)CC#Cc1ccc([C@H]2[C@@H](CO)N3CCCCN(C(=O)Cc4ccccn4)C[C@H]23)cc1	30.8	.	-1.5	0.2	6.7
CC=Cc1ccc2n(c1=O)C[C@H]1[C@H](CO)[C@@H](C(=O)OC)[C@@H]2N1S(=O)(=O)c1cccc(C)c1 (mixture of isomers)	3.5	.	5.7	-0.6	-2.8
CC=Cc1ccc2n(c1=O)C[C@@H]1[C@@H](CO)[C@H](C(=O)OC)[C@H]2N1CC1CC1 (mixture of isomers)	2.5	.	-3.8	0.9	-1.3
CN1CCc2cc(O)cc3c2[C@H]1Cc1ccc(O)c(O)c1-3	94.7*	-8.4	39.2	6.9	18.3
Cc1cc(/C=C2\C(=O)NC(=O)N(c3ccccc3)C2=O)c(C)n1-c1ccc(C(=O)O)c(Cl)c1	-85.3	0.5	5.8	38.1*	-0.9
O=C(Cc1ccccn1)N1CCCCN2[C@H](CO)[C@H](c3ccc(Br)cc3)[C@@H]2C1	-5.5	.	-0.6	-2.3	-0.8
COc1ccc(N2C(=O)/C(=C/c3ccc(C)o3)C(=O)NC2=S)c(OC)c1	-129.2	-0.5	-2.8	37.8*	-1.2
CCN(CC)C(=O)c1ccc2c(c1)C1C=CCC1C(C(=O)O)N2 (stereo not drawn)	-276.0	0.1	-51.0	39.6*	-4.4
O=C1NC(=O)N(CCC2=CCCCC2)C(=O)/C1=C/c1ccc(O)cc1	-108.7	1.1	-5.3	25.8	-2.1
COc1ccc(CN2C(=O)NC(=O)/C(=C/c3ccoc3)C2=O)cc1	i	5.5	-152.3	67.4*	0.2

Assay outcomes as filed in PubChem.
